Laboratory results published in PubChem BioAssay (NCI).
This is part of a sample that, as a whole, favours compounds with a hit. Of some 79,000 tested, about 15% had one in any assay. The source made the active and inactive calls. Cut-off read from the data, not from the text of the source: active = growth inhibition above about 70%; inactive = the rest.

What was measured:
[1] = NCI Yeast Anticancer Drug Screen. Data for the rad52 strain (AID 147);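 note: 0% = growth of vehicle-treated control cultures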; conditions: S. cerevisiae rad52 mutant growth inhibition, active compounds read high
In short: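 Genetically altered yeast (DNA damage repair defect) treated with compound; inhibition calculated relative to vehicle.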

[2] = NCI Yeast Anticancer Drug Screen. Data for the wt1 strain (AID 149);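 note: 0% = growth of vehicle-treated wt1 cultures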; conditions: S. cerevisiae wt1 strain (SPY 50644) growth inhibition, active compounds read high
In short: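 Yeast wt1 strain exposed to compounds; growth inhibition measured relative to vehicle-treated controls.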

[3] = NCI Yeast Anticancer Drug Screen. Data for the rad50EPP+ strain (AID 151);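 note: 0% = growth of vehicle-treated control cultures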; conditions: S. cerevisiae rad50 mutant strain, active compounds read high
In short: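 Strain rad50EPP+; compound exposure; % growth inhibition vs vehicle.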

[4] = NCI Yeast Anticancer Drug Screen. Data for the mgt1 strain (AID 153); conditions: S. cerevisiae mgt1 mutant growth inhibition, active compounds read high
In short: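 Read-out: yeast growth inhibition vs vehicle control. Strain mgt1, drawn from a panel altered in DNA damage repair or cell cycle control.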

[5] = NCI Yeast Anticancer Drug Screen. Data for the rad50 strain (AID 155);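 note: 0% = growth of vehicle-only cultures of the same strain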; conditions: S. cerevisiae rad50 strain growth inhibition, active compounds read high
In short: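 Yeast carrying a defined DNA repair defect were exposed to test compounds, and growth was compared with vehicle-treated controls to give percent inhibition.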

[6] = NCI Yeast Anticancer Drug Screen. Data for the mec2-1 strain (AID 157); conditions: S. cerevisiae mec2-1 strain, active compounds read high
In short: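 Cells of the genetically defined mec2-1 yeast strain are incubated with test compound. Inhibition of growth is calculated against vehicle-treated controls.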

[7] = NCI Yeast Anticancer Drug Screen. Data for the rad14 strain (AID 159);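 note: 0% = growth of vehicle-treated control cultures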; conditions: S. cerevisiae rad14 strain growth inhibition, active compounds read high
In short: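 Yeast cells carrying a defined DNA-repair defect were exposed to compounds, and growth inhibition was calculated relative to vehicle-treated control cultures.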

[8] = NCI Yeast Anticancer Drug Screen. Data for the sgs1 mgt1 strain (AID 161);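 note: 0% = growth of cultures given vehicle only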; conditions: S. cerevisiae sgs1 mgt1 strain, active compounds read high
In short: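 Read-out: growth inhibition vs vehicle controls. Cells: mutant yeast strain deficient in DNA damage repair.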

[9] = NCI Yeast Anticancer Drug Screen. Data for the CLN2oe strain (AID 163);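 note: 0% = growth of vehicle-only control cultures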; conditions: S. cerevisiae CLN2oe strain, active compounds read high
In short: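 Strain altered in cell-cycle control, incubated with compound; growth compared to solvent-treated controls.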

[10] = NCI Yeast Anticancer Drug Screen. Data for the cln2 rad14 strain (AID 165);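 note: 0% = growth equal to vehicle treated cultures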; conditions: S. cerevisiae cln2 rad14 strain, active compounds read high
In short: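 The screen exposed genetically defined yeast (cln2 rad14) to test compounds and scored growth inhibition relative to vehicle-treated controls.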

[11] = NCI Yeast Anticancer Drug Screen. Data for the bub3 strain (AID 167); conditions: S. cerevisiae bub3 mutant strain, active compounds read high
In short: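 Compounds were applied to a genetically altered yeast strain carrying a cell-cycle control defect. Growth inhibition was scored against vehicle-treated controls.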

[12] = NCI Yeast Anticancer Drug Screen. Data for the wt2 strain (AID 169);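 note: 0% = growth of vehicle-treated yeast cultures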; conditions: S. cerevisiae wt2 strain growth inhibition, active compounds read high
In short: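 Steps: yeast strain treated with compound; growth recorded; inhibition calculated relative to cultures given vehicle alone.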

[13] = NCI Yeast Anticancer Drug Screen. Data for the mlh1 strain (AID 171);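 note: 0% = growth of vehicle-treated control cultures of the same strain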; conditions: S. cerevisiae mlh1 strain growth inhibition, active compounds read high
In short: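 Yeast screen: mutant strain plus compound, growth scored against vehicle control wells.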

[14] = NCI Yeast Anticancer Drug Screen. Data for the sgs1 strain (AID 173);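 note: 0% = growth of vehicle-only control cultures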; conditions: S. cerevisiae sgs1 mutant, active compounds read high
In short: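 Inhibition of yeast growth served as the measure. The mutant strain was treated with each compound, and growth was normalised to cultures receiving vehicle alone.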

[15] = NCI Yeast Anticancer Drug Screen. Data for the mlh1 rad18 strain (AID 175); conditions: S. cerevisiae mlh1 rad18 strain growth inhibition, active compounds read high
In short: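 Compound-treated yeast growth, normalised to vehicle controls. Strain bears defined DNA repair mutations.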

[16] = NCI Yeast Anticancer Drug Screen. Data for the rad18 strain (AID 177); conditions: S. cerevisiae rad18 mutant growth inhibition, active compounds read high
In short: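 Inhibition values reflect reduced yeast growth compared with vehicle-treated controls, using a strain engineered with a DNA damage repair defect.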

[17] = at 5.0 µM (retest, dose inferred, filed as 0.5)
[18] = at 50.0 µM (retest, dose inferred, filed as 5.0)

Measured: growth inhibition

S=c1[nH]c2c(Cl)c(Cl)c(Cl)c(Cl)c2[nH]1
inactive: [1]; at 1.2 µM 13% | [1]; at 3.7 µM 6% | [1]; at 11.0 µM 45% | [2]; at 1.2 µM 16% | [2]; at 3.7 µM -4% | [2]; at 11.0 µM 33% | [3]; at 1.2 µM 13% | [3]; at 3.7 µM 20% | [4]; at 1.2 µM 9% | [4]; at 3.7 µM 15% | [5]; at 1.2 µM -5% | [5]; at 3.7 µM -2% | [5]; [17] 33% | [5]; at 11.0 µM 59% | [6]; at 1.2 µM -28% | [6]; at 3.7 µM -11% | [6]; [17] 44% | [6]; at 11.0 µM 48% | [7]; at 1.2 µM -11% | [7]; at 3.7 µM 4% | [7]; at 11.0 µM 50% | [8]; [17] -10% | [9]; at 1.2 µM 9% | [9]; at 3.7 µM 3% | [9]; at 11.0 µM 48% | [10]; [17] 61% | [11]; at 1.2 µM -5% | [11]; at 3.7 µM 4% | [11]; [17] 44% | [11]; at 11.0 µM 66% | [12]; at 1.2 µM -12% | [12]; at 3.7 µM -3% | [12]; at 11.0 µM 24% | [13]; at 1.2 µM 2% | [13]; at 3.7 µM 22% | [14]; at 1.2 µM -3% | [14]; at 3.7 µM 10% | [14]; at 11.0 µM 54% | [15]; [17] 26% | [16]; at 1.2 µM 5% | [16]; at 3.7 µM 12% | [16]; at 11.0 µM 42%
active: [1]; at 33.0 µM 97% | [1]; at 100.0 µM 94% | [2]; at 33.0 µM 98% | [2]; at 100.0 µM 96% | [3]; at 11.0 µM 81% | [3]; at 33.0 µM 96% | [3]; at 100.0 µM 95% | [4]; at 11.0 µM 78% | [4]; at 33.0 µM 99% | [4]; at 100.0 µM 93% | [5]; at 33.0 µM 98% | [5]; [18] 92% | [5]; at 50.0 µM 90% | [5]; at 100.0 µM 96% | [6]; at 33.0 µM 98% | [6]; [18] 98% | [6]; at 50.0 µM 91% | [6]; at 100.0 µM 96% | [7]; at 33.0 µM 99% | [7]; at 100.0 µM 96% | [8]; [18] 97% | [9]; at 33.0 µM 97% | [9]; at 100.0 µM 95% | [10]; [18] 95% | [11]; at 33.0 µM 98% | [11]; [18] 95% | [11]; at 100.0 µM 95% | [12]; at 33.0 µM 96% | [12]; at 100.0 µM 96% | [13]; at 11.0 µM 75% | [13]; at 33.0 µM 98% | [13]; at 100.0 µM 94% | [14]; at 33.0 µM 97% | [14]; at 100.0 µM 96% | [15]; [18] 95% | [15]; at 50.0 µM 90.5% | [16]; at 33.0 µM 97% | [16]; at 100.0 µM 95%

O=c1[nH]c2ccccc2c2nc3ccccc3n12
inactive: [1]; at 1.2 µM -43% | [1]; at 3.7 µM -34% | [1]; at 11.0 µM 8% | [2]; at 1.2 µM -39% | [2]; at 3.7 µM -44% | [2]; at 11.0 µM -8% | [2]; at 33.0 µM 3% | [2]; at 100.0 µM -17% | [3]; at 1.2 µM 10% | [3]; at 3.7 µM 16% | [3]; at 11.0 µM 48% | [4]; at 1.2 µM -34% | [4]; at 3.7 µM -14% | [4]; at 11.0 µM 26% | [4]; at 33.0 µM 40% | [4]; at 100.0 µM 8% | [5]; at 1.2 µM -17% | [5]; at 3.7 µM -6% | [5]; [17] 51% | [5]; at 50.0 µM 15.6% | [6]; at 1.2 µM -48% | [6]; at 3.7 µM -50%
active: [1]; at 33.0 µM 72% | [1]; at 100.0 µM 70% | [3]; at 33.0 µM 90% | [3]; at 100.0 µM 92% | [5]; at 11.0 µM 77% | [5]; at 33.0 µM 78% | [5]; [18] 94% | [5]; at 100.0 µM 88%
